The results in this text go back to PubChem BioAssay (NCATS).

A short description of test [1]: High-throughput drug toxicity screening in the BPDCN cell line Gen2.2 (AID 1224824; call rule not given here;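 note: cells exposed to compounds for 48 h before reading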). The note with it: Gen2.2 BPDCN cells; at 45.8 µM (top of the series) unless noted. Put shortly: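 CellTiter-Glo luminescence after 48 h compound exposure of Gen2.2 cells; percent activity set with DMSO as 100% and bortezomib (9.2 uM final) as 0%. Cells seeded at 500 per well, RPMI + 10% FBS, 37 °C.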

A short description of test [2]: High-throughput drug toxicity screening in the BPDCN cell line Cal-1 (AID 1224825; call rule not given here). The note with it: Cal-1 BPDCN cell viability, qHTS; at 45.8 µM (top of the series) unless noted. Put shortly:
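Viability of the BPDCN line Cal-1 is measured as ATP-based luminescence (CellTiter-Glo) following 48 h incubation with compounds. Percent activity uses DMSO-treated wells as 100% and 9.2 uM bortezomib as 0%.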
On the technique in general: qHTS replaces the single test concentration by a dilution series.

Test [3] can be described thus: qHTS assay for measurement of the activity of small molecule inhibitors on Zika virus induced Caspase-3 activity in human iPSC derived neural progenitor cells (hNPCs) (AID 1224857). Note: % of control where 0% means no effect; nearly all actives have a fitted effect of over 65% in size. Put shortly:
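Caspase-3/7 induction by a 6-hour ZIKV infection was quantified with a luminescent Caspase-Glo 3/7 reagent incubated 30 minutes at room temperature. Compounds were preincubated with hNPCs for 1 hour; inhibition was calculated against uninfected and infected control wells.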

Test [4] can be described thus: qHTS assay for measurement of the activity of small molecule inhibitors on Zika virus induced Caspase-3 activity in human astrocytoma cells (AID 1224859).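 Note: plate controls were ZIKV-infected untreated cells for no effect and uninfected cells for full effect.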 An outline of the steps: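 In SNB-19 cells plated at 250 cells/well and grown 16-20 h, compounds were applied 1 h before ZIKV (2 FFU/cell). Six hours later caspase-3/7 luminescence was recorded.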
The nature of test [5]: qHTS Screen of the MIPE 4.0 Collection Against Ewings Sarcoma (RDES) (AID 1259252).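 For viability (percent of control): 100% = DMSO-treated cells and 0% = medium-only wells without cells.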 Note: nearly all actives have a fitted effect of over 35% in size. Note: potency is the fitted concentration of half-maximal effect. Put shortly: (§1)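 Compound titrations go onto adherent log-phase cells 4 h after seeding, incubate 48 h at 37C, then CellTiter-Glo luminescence reports viability relative to DMSO and cell-free controls.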
Test [6] in a line: qHTS Screen of the MIPE 4.0 Collection Against Ewings Sarcoma (TC71) (AID 1259253).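 For viability (% of DMSO): 100% = DMSO-treated cells and 0% = medium-only wells without cells.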 Note: nearly all actives have a fitted effect of over 40% in size. Note: potency is the fitted concentration of half-maximal effect. Put shortly:
as §1

Test [7] is described as follows: qHTS Screen of the MIPE 4.0 Collection Against Ewings Sarcoma (EW8) (AID 1259255).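 For viability: 100% = DMSO-treated cells and 0% = medium-only wells without cells.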 Note: nearly all actives have a fitted effect of over 35% in size. Note: potency is the fitted concentration of half-maximal effect. An outline of the steps:
as §1

Test [8] in a line: qHTS profiling of the MIPE4 collection as inhibitors of Plasmodium falciparum (DD2) proliferation (AID 743345; call rule not given here). Conditions: P. falciparum Dd2 in erythrocytes, SYBR Green DNA, 72 h; at 28.5 µM (top of the series) unless noted. An outline of the steps: (§2)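 Parasite DNA was quantified by SYBR Green I fluorescence (ex 485, em 535 nm) after overnight lysis in saponin/Triton buffer at room temperature. Cultures at 0.3% parasitemia and 2.5% hematocrit were first exposed to compound for 72 h at 37 C; signals were normalised to artemisinin (0.29 uM) and vehicle wells.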

A short description of test [9]: qHTS profiling of the MIPE4 collection as inhibitors of Plasmodium falciparum (DD2) proliferation (Rep 2) (AID 743346; call rule not given here). The note with it: P. falciparum Dd2 in erythrocytes, SYBR Green DNA, 72 h; at 28.5 µM (top of the series) unless noted. Put shortly:
as §2

Test [10] is described as follows: qHTS profiling of the MIPE4 collection as inhibitors of Plasmodium falciparum (HB3) proliferation (AID 743347; call rule not given here;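 note: plate controls were DMSO vehicle wells for no effect and artemisinin wells for full effect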). Conditions: P. falciparum HB3 in erythrocytes, SYBR Green DNA, 72 h; at 28.5 µM (top of the series) unless noted. Put shortly:
as §2

SMILES strings stand for the structures. Records with an inconclusive call do not appear. The source made the active and inactive calls. Unless noted, calls come from the whole dose curve; as a rule, active = well fitted inhibition curve with a large enough effect; inconclusive = small, poorly fitted or top-dose-only effect; inactive = no such curve, though single readings can be large or run the other way.

Regarding `CC(N[C@H]1CCCC[C@H]1NC(=O)c1ccc(Cl)cc1)c1cccc2ccccc12` (stereo partly drawn), the cell viability, % of control (lower = more cytotoxic) in test [1] is 114%. Besides, the viability (% of control) in [2] was 20.6%. Moreover, the Potency result in [3], in test [4], in test [5], in test [6] and in [7] was “inactive” in each case.
Turning to `c1ccc(CNc2nc(NCc3ccccc3)c3ccccc3n2)cc1`, the parasite growth remaining, % of DMSO control (lower = more inhibition) in test [8] turned out to be 7.99%. Moreover, the parasite growth, % of control (lower = inhibition) in test [9] stood at 10.1%. The growth, % of control in test [10] was 8.52%. Also, the cell viability, % of control (lower = more cytotoxic) in [1] stood at 6.1%. Also, the viability (% of control) in test [2] amounted to 2.67%. The Potency entry in test [3] and in test [4] was “inactive” throughout. Also, the results for the Potency in test [5], in test [6] and in test [7] were 20.9 µM (active), 26.4 µM (active) and 20.9 µM (active), respectively.
`Nc1ccn(C[C@@H](CO)OCP(=O)(O)O)c(=O)n1`: the cell viability, % of control (lower = more cytotoxic) in test [1] was 138% [at 23.2 µM]. Moreover, in [2], the viability (% of control) was 98.1% [at 23.2 µM]. Moreover, the Potency result in test [3], in test [4], in test [5], in test [6] and in [7] was “inactive” in each case.
In the case of `CC1=C(C(=O)Nc2cc3cn[nH]c3cc2F)C(c2ccc(Cl)cc2F)N=C(c2ccnc(Cl)c2)N1` (stereo not drawn), the parasite growth remaining, % of DMSO control (lower = more inhibition) in [8] came to 36.2%. Further, the parasite growth, % of control (lower = inhibition) in [9] came out at 21.1%. In addition, the growth, % of control in test [10] came out at 10.9%. The cell viability, % of control (lower = more cytotoxic) in test [1] turned out to be 4.15%. For the same compound, in test [2], the viability (% of control) stood at 3.35%. Moreover, the Potency entry in [3] and in test [4] was “inactive” throughout. Besides, the Potency was 18.7 µM (active) in [5], 14.8 µM (active) in [6] and 26.4 µM (active) in [7].
In the case of `Cn1cnc(=N)c2[nH]cnc21`, the parasite growth remaining, % of DMSO control (lower = more inhibition) in test [8] came out at 6.87%. Moreover, the parasite growth, % of control (lower = inhibition) in [9] worked out at 7.19%. In test [10], this compound returned a growth, % of control of 3.51%. Also, the cell viability, % of control (lower = more cytotoxic) in test [1] came to 128%. Also, the viability (% of control) in test [2] is 8.73%. Moreover, the Potency entry in test [3] and in test [4] was “inactive” throughout. Also, the figures for the Potency in test [5], in [6] and in test [7] were 0.296 µM (active), 0.235 µM (active) and 0.209 µM (active), respectively.
As usually defined, the viability is a read-out of living cells in per cent, often relative to untreated cells. In the case of `CC(C)(C)[C@H](NC(=O)c1ccc(N)c(Cl)c1)C(=O)N1CCC[C@@H]1C(=O)N[C@H](C#N)CC(=O)O`, the parasite growth remaining, % of DMSO control (lower = more inhibition) in test [8] was 110% [at 3.19 µM]. Besides, the parasite growth, % of control (lower = inhibition) in test [9] worked out at 108% [at 3.19 µM]. Further, in test [10], the growth, % of control came to 588% [at 3.19 µM]. In addition, in test [1], the cell viability, % of control (lower = more cytotoxic) turned out to be 14.9% [at 3.51 µM]. Moreover, the viability (% of control) in [2] is 25% [at 3.51 µM]. Also, the figures for the activity change, negative = inhibition in test [3] and in [4] were 12% [at 4.53 µM] (inactive) and 53% [at 4.53 µM] (inactive), respectively. Also, the viability (percent of control) in [5] was 112% [at 3.51 µM] (inactive). In addition, in test [6], the viability (% of DMSO) is 134% [at 3.51 µM] (inactive). Moreover, the viability in test [7] is 116% [at 3.51 µM] (inactive).
As to `O=c1[nH]c(=O)n([C@H]2C[C@@H](O)[C@@H](CO)O2)cc1C=CBr`, the cell viability, % of control (lower = more cytotoxic) in test [1] was found to be 164%. The viability (% of control) in test [2] is 115%. The Potency entry in test [3], in [4], in [5], in test [6] and in test [7] was “inactive” in each case.
On to `CC(=O)OCC(=O)[C@@]12N=C(C)O[C@H]1C[C@H]1[C@@H]3CCC4=CC(=O)C=C[C@]4(C)[C@@H]3[C@@H](O)C[C@@]12C`, for which the parasite growth remaining, % of DMSO control (lower = more inhibition) in test [8] stood at 90%. In addition, the parasite growth, % of control (lower = inhibition) in test [9] turned out to be 68.3%. This compound gave a growth, % of control in [10] of 84%. Moreover, in test [1], the cell viability, % of control (lower = more cytotoxic) worked out at 94.7%. Besides, the viability (% of control) in test [2] is 57.7%. The Potency entry in [3], in [4], in [5], in test [6] and in test [7] was “inactive” in each case.
Regarding `CC(=O)O[C@H]1C[C@@H]2CC[C@H]3[C@H]4C[C@H]([N+]5(C)CCCCC5)[C@@H](OC(C)=O)[C@@]4(C)CC[C@@H]3[C@@]2(C)C[C@H]1[N+]1(C)CCCCC1`, in test [1], the cell viability, % of control (lower = more cytotoxic) came to 232%. Besides, the viability (% of control) in [2] worked out at 120%. Also, the Potency result in test [3] and in test [4] was “inactive” throughout. Further, the Potency in test [5] is 1.32 µM (active); in test [6], 1.05 µM (active); in test [7], 2.64 µM (active).
